# Test results published in PubChem BioAssay AID588689 (Southern Research Specialized Biocontainment Screening …, 2011).
# Hit rate of the full screen: of about 340,000 compounds, about 1,000 (0.29%) were called active. Cut-off read from the data, not from the text of the source: inconclusive = inhibition above about 29% without an active follow-up result; inactive = below that. A selection follows. Potency and affinity values are given separately.
# Target: Genome polyprotein (Dengue virus type 2 (strain 16681-PDK53)) (UniProt P29991)
# Assay: flavivirus cap methylation enzyme inhibition – biochemical, confirmation dose response, primary screen (AID 588689)
# Conditions: Dengue-2 NS5 methyltransferase capping enzyme assay, at 25 µM, stronger effect = higher value
# [1] = measured here: pilot screen replicate inhibition
Compound,inhibition,inhibition [1] [%]
CCN(CC)S(=O)(=O)c1ccc(N2CCOCC2)c(NC(=O)c2cc3ccccc3oc2=O)c1,-2.2% (inactive),–
COC(CNC(=O)c1cnn2c(C)c(Cc3ccccc3)c(C)nc12)OC,-1.46% (inactive),–
Cc1cc(NC(=O)CSc2nc3cc(Cl)ccc3o2)no1,1.78% (inactive),–
COc1ccc(NC(=S)NN2C(C)CCCC2C)cc1 (stereo unspecified),-6.57% (inactive),–
Cc1ccc(S(=O)(=O)N(C)CC(=O)N2CCCc3ccccc32)cc1,3.9% (inactive),–
Cc1cc(C)c(C)c(S(=O)(=O)ON2C(=O)c3ccccc3C2=O)c1C,-4.83% (inactive),–
COc1ccc(OC)c(S(=O)(=O)ON2C(=O)c3ccccc3C2=O)c1,12.6% (inactive),–
Cc1ccc(S(=O)(=O)N2CCN(C(=O)CN3C(=O)c4ccccc4C3=O)CC2)c(C)c1,-3.1% (inactive),–
Cc1ccc(S(=O)(=O)ON2C(=O)c3cccc4cccc(c34)C2=O)cc1,14.2% (inactive),–
COC(=O)c1ccnc(SCC(=O)c2ccccc2)c1,-7.25% (inactive),–
Cc1cc(C)c(N2C(=O)C3C4CC(=O)C(c5ccccc54)C3C2=O)c(C)c1 (stereo unspecified),-3.14% (inactive),–
On1c(-c2ccccc2)nc2ccccc21,-0.77% (inactive),–
c1ccc(-c2nc3ccccc3c3nc4ccccc4n23)cc1,0.36% (inactive),–
O=C(NCCN1CCOCC1)C1CC(=O)N(c2ccc(Cl)cc2)C1 (stereo unspecified),-16.7% (inactive),–
S=C(NCc1ccco1)Nc1ccc(Br)cn1,-6.51% (inactive),–
Cc1ccccc1S(=O)(=O)N(CC(O)CN1CCCCC1)c1ccccc1 (stereo unspecified),-8.27% (inactive),–
COc1cc(C(=O)N2CCN(c3ccccc3)CC2)c([N+](=O)[O-])cc1OC,-3.88% (inactive),–
CCOc1ccc(C(=O)Cc2cc(OC)c(OC)cc2[N+](=O)[O-])cc1,-1.39% (inactive),–
CCOc1ccc(N2C(=O)/C(=C\c3ccccc3OC)S(=O)(=O)C2c2cccc([N+](=O)[O-])c2)cc1 (stereo unspecified),-7.02% (inactive),–
COc1ccc(C(=Cc2cc(OC)c(OC)cc2[N+](=O)[O-])C(=O)O)cc1,-1.59% (inactive),–
CCOC(=O)C1CCCN(C(=O)c2cn(C)c(=O)c3cc(OC)c(OC)cc23)C1 (stereo unspecified),-5.65% (inactive),–
C#CCOCCOCCOCCNc1nc(N2CCOCC2)nc(N2CCN(C(=O)CCCCCCCCCCNC(=O)Cn3cc(CCCCCN)nn3)CC2)n1,9.92% (inactive),–
Cc1cc(Cl)ccc1OC(C)C(=O)N1CCCN(C(=O)C(C)Oc2ccc(Cl)cc2C)CC1 (stereo unspecified),-1.34% (inactive),–

Compound,inhibition,inhibition [1] [%]
COc1ccc(C2(CNC(=O)CCC(=O)O)CCCC2)cc1OC,-1.37% (inactive),-4.84
O=C(O)c1ccc(-c2cccc(Cl)c2)o1,-4.79% (inactive),–
Cc1[nH][nH]c(=O)c1C(c1ccc(-c2ccc(Cl)c(Cl)c2)o1)c1c(C)[nH][nH]c1=O,61.3% (inactive),–
O=Cc1ccc(-c2ccc(F)cc2)o1,-6.55% (inactive),–
Cc1[nH][nH]c(=O)c1C(c1ccc(-c2ccc(Cl)cc2)o1)c1c(C)[nH][nH]c1=O,21% (inactive),–
CCC(OC(=O)c1nsc(Cl)c1Cl)C(=O)NCC1CCCO1 (stereo unspecified),-4.98% (inactive),–
CCCc1cc(=O)oc2cc(C)cc(OC(C)C(=O)NCc3cccnc3)c12 (stereo unspecified),-9.54% (inactive),–
NC(=O)Cn1c(O)c(N=NC(=O)CNC(=O)/C=C/c2ccccc2)c2ccccc21,3.88% (inactive),–
CC(C)CC(COCc1cccc(Cl)c1)N1CCN(C(=O)c2cccc(C(F)(F)F)c2)CCC1=O (stereo unspecified),0.79% (inactive),–
CCOc1ccccc1CN1CCNC(=O)C1CC(=O)NC1CCCCCC1 (stereo unspecified),7.85% (inactive),–
CC(C)CCn1c(SCC(=O)Nc2ccccc2C(F)(F)F)nc2nccnc2c1=O,-2.66% (inactive),–
CCOC(=O)C1CCN(S(=O)(=O)c2ccc(CNC(=O)c3ccccc3)s2)CC1,-13.1% (inactive),–
COC(=O)Nc1ccc(S(=O)(=O)N2CCCC(C(=O)N3CC(C)OC(C)C3)C2)cc1 (stereo unspecified),-5.54% (inactive),–
O=C(CSc1nnc2ccc(-c3ccccn3)nn12)Nc1ccc(F)cc1,2.75% (inactive),–
C[C@@H]1CN(C(=O)c2cc(COc3cccc(C(F)(F)F)c3)on2)C[C@H](C)O1,-9.08% (inactive),–
COc1ccccc1C(=O)Nc1ccnn1C1CCN(Cc2cn(C)c3ccccc23)CC1,-3.88% (inactive),–
C/C(CCC(=O)O)=N/Nc1ccc([N+](=O)[O-])cc1[N+](=O)[O-],-3.25% (inactive),–
CCC(CC)=NNc1ccc([N+](=O)[O-])cc1[N+](=O)[O-],-0.89% (inactive),–
Cc1ccc(CN2CCN(CC(=O)NC(C)CCc3ccccc3)C2=O)cc1 (stereo unspecified),-4.17% (inactive),–
CCCc1cc(=O)c2ccc(OCC(C)=O)cc2o1,-9.24% (inactive),–
COCCC(=O)NNS(=O)(=O)c1ccc(Cl)cc1,5.47% (inactive),–
CC(C)N(CCNS(=O)(=O)c1ccc(Cl)cc1)C(C)C,0.97% (inactive),–
CCOc1ccc(NC(=O)c2ccc(S(=O)(=O)N3CCOCC3)cc2)cc1,1.78% (inactive),–

Compound,inhibition,inhibition [1] [%]
CN1C(=O)C2C3c4ccccc4C(c4ccccc43)[C@@H]2C1=O (stereo partly specified),-1.31% (inactive),–
CC(C(=O)O)N1C(=O)C2C3c4ccccc4C(c4ccccc43)[C@@H]2C1=O (stereo partly specified),-2.61% (inactive),–
CCC(C(=O)O)P(=O)(c1ccc(Cl)cc1)c1ccc(Cl)cc1 (stereo unspecified),-8.59% (inactive),–
CCCCCSc1nncc(=O)[nH]1,4.01% (inactive),–
COC1=CC(=O)C(OC)=C(OC)C1=O,6.99% (inactive),–
COc1ccc(-c2cccc(NC(=O)c3cccs3)c2)nn1,-3.63% (inactive),–
O=C(CSc1nc2ccccc2s1)Nc1cc(S(=O)(=O)N2CCOCC2)ccc1Cl,-0.74% (inactive),–
O=C1SCC(c2ccc(Cl)cc2Cl)=NN1Cc1nnc(-c2ccccc2)o1,-1.48% (inactive),–
O=c1[nH]cnc2c1sc1nc(-c3ccccc3)c3c(c12)CCCC3,-9.17% (inactive),–
O=C(O)CSc1ncnc2c1sc1nc(-c3ccccc3)c3c(c12)CCC3,22.7% (inactive),–
CCN(CC)c1ccc(S(=O)(=O)N2CCOCC2)cc1NC(=O)CSC(=S)N1CCCC1,-4.86% (inactive),–
COCCN(C(=O)CSc1nnc(-c2cccc(Cl)c2)n1N)c1c(N)n(CC(C)C)c(=O)[nH]c1=O,-1.15% (inactive),–
C/C=N\NC(=O)CNC(=O)CNC(=O)c1ccccc1,-9.83% (inactive),–
Oc1ccc(CNC2CCCCC2)cc1,-4.06% (inactive),–
Oc1ccc(Cl)cc1CNC1CCCCC1,-11.2% (inactive),–
CC(=O)NCCNC(=O)c1oc2ccccc2c1CSc1ncn[nH]1,0% (inactive),–
Cc1cc(C)nc(N/N=C/c2ccccc2OCC(=O)O)n1,0% (inactive),–
COc1cccc(N=Cc2nc(-c3ccccc3)oc2OC(C)=O)c1,-7.76% (inactive),–
COc1ccc(N=Cc2nc(-c3ccccc3)oc2OC(C)=O)cc1,-15.3% (inactive),–
O=C1c2ccccc2C(=O)N1c1ccccc1,-3.62% (inactive),–
COc1ccc(-c2noc(-c3ccccc3C(=O)NCc3ccco3)n2)cc1OC,-1.61% (inactive),–
CCOC(=O)N1CCN(C(=O)/C=C/c2ccc(OC)c(OC)c2)CC1,-5.82% (inactive),–
COc1ccccc1/C=c1\sc2nc(-c3ccco3)nn2c1=O,20.1% (inactive),–

Compound,inhibition,inhibition [1] [%]
COc1ccccc1/C=c1\sc2nc(-c3ccccc3OC)nn2c1=O,5.01% (inactive),1.52
COc1ccccc1/C=C/C=c1\sc2nc(=O)c(Cc3ccccc3)nn2c1=O,-9.19% (inactive),–
CCOc1ccccc1/C=c1\sc2ncnn2c1=O,3.42% (inactive),–
Cc1cccc(NS(=O)(=O)c2ccc(NS(=O)(=O)c3cccs3)cc2)c1,13.3% (inactive),–
N#C/C=C/N1CCC(Cc2ccccc2)CC1,-4.96% (inactive),–
N#CCCN(C(=O)COC(=O)Cc1ccc(Br)cc1)c1ccccc1,-13.2% (inactive),–
CC(C)c1[nH]c(=O)c(C#N)c2c1CSC(C)(C)C2,-6.61% (inactive),–
COc1ccc(C(CCN2CCOCC2)c2c(O)cc(OC)cc2OC)cc1 (stereo unspecified),-0.7% (inactive),–
OCc1ccccc1CNCc1ccccc1,-5.52% (inactive),–
Oc1ccccc1CNCc1ccccc1,-2.38% (inactive),–
CSc1ncccc1C(=O)OCc1cccc([N+](=O)[O-])c1,0% (inactive),–
COc1ccc(NC(=O)N(C)C[C@@H]2OCc3cnnn3CCCC(=O)N([C@H](C)CO)C[C@H]2C)cc1,0.55% (inactive),–
Cc1ccc(C(=O)Nc2ccc3cn[nH]c3c2)cc1S(=O)(=O)N1CCOCC1,-0.88% (inactive),–
O=c1oc2c3c4c(cc2c2c1CCC2)OCCN4CCC3,24.7% (inactive),–
CC(C)c1cc(=O)oc2c3c4c(cc12)CCCN4CCC3,0% (inactive),–
N/C(=N\OC(=O)CCC1CCCCC1)c1cccc([N+](=O)[O-])c1,-1.88% (inactive),1.82
O=C(CSc1ccccc1)N1CCN(S(=O)(=O)c2ccccc2F)CC1,3.25% (inactive),–
CCCCn1c(NC(=O)c2ccco2)c(S(=O)(=O)c2ccc(C)cc2)c2nc3ccccc3nc21,-64.2% (inactive),–
C=CCn1c(NC(=O)c2ccc(Br)o2)c(S(=O)(=O)c2ccccc2)c2nc3ccccc3nc21,-4.19% (inactive),–
OCCC1CN(Cc2cnn(-c3ccccc3Cl)c2)CCN1Cc1ccsc1 (stereo unspecified),-2.26% (inactive),–
CC(C)N(C(=O)[C@H]1C[C@H](CC(=O)NCCN2CCOCC2)C(=O)N2CCc3c([nH]c4cc(-c5ccco5)ccc34)[C@]12C)C(C)C,-6.51% (inactive),–
Cc1cccc(C2c3c(n(C)c(=O)n(C)c3=O)N=C3c4ccccc4C(=O)C32)c1 (stereo unspecified),2.3% (inactive),–
Cc1nn(-c2ccccc2)c(C)c1-c1ccccc1O,-5.22% (inactive),-6.7
